Screening data from PubChem BioAssay.
A selection: hits, their analogues and other compounds. The true share with any hit is near 1.2%.
RGS4-Gao reg: human RGS4-Galphao interaction regulation. P09471. Multiplexed bead flow cytometry, RGS4-Galphao binding; actives lie on both sides. binding response (% of control), % at 10 µM. 220,000 tested, 0.33% active; in the data active means binding response below about 49% or above about 150%; inactive means in between;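 further: fluorescent Galphao activated with aluminum fluoride binding bead-coupled RGS4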
Target sequence (P09471 whole entry, looked up): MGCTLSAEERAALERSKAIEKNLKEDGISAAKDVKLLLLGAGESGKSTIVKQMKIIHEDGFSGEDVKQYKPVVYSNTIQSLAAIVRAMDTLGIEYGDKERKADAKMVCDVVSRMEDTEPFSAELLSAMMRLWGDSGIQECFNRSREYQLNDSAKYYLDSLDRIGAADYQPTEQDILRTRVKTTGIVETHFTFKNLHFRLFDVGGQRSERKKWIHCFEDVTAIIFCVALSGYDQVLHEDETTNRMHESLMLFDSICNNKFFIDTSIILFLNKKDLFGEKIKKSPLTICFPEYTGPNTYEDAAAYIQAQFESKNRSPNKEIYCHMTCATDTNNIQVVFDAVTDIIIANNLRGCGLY
RGS8-Gao reg: human RGS8-Galphao interaction regulation; P09471; 220,000 tested, 0.34% active; multiplexed bead flow cytometry, RGS8-Galphao binding; actives lie on both sides; response (percent of control binding), % at 10 µM; AID 1423; in the data active means response below about 60% or above about 140%; inactive means in between;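 further: Galphao activated as the GDP aluminium fluoride complex binding bead-coupled RGS8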
RGS16-Gao: modulates binding between human RGS16 and Galphao; bead-based flow cytometry RGS16-Galphao binding, fluorescence; actives lie on both sides; binding response (% of control), % at 10 µM; 220,000 tested, 0.38% active; call rule not given here;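 further: Galphao activated by GDP with aluminum fluoride before binding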
Target sequence (O15492 whole entry, looked up): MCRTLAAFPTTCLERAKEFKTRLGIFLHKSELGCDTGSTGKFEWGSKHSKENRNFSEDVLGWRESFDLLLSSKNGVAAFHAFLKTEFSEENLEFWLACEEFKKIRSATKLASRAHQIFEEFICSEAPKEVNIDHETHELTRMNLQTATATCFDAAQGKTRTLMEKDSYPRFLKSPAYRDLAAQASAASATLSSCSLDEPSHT
Target sequence (P09471 whole entry, looked up): as the sequence (P09471 whole entry, looked up) above
RGS7-Gao reg: modulates binding of RGS7 to human Galphao; AID 1439; 220,000 tested, 0.35% active; Multiplexed bead flow cytometry; actives lie on both sides; binding response (% of control), % at 10 µM; P09471; in the data active means binding response below about 49% or above about 150%; inconclusive means no clear call, values can overlap the other calls; inactive means in between;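 further: fluorescent Galphao held in activated GDP-AlF4 state binding bead-coupled RGS7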
Avidin bead fluor: compound fluoresces at 488/530 nm on avidin beads | 220,000 tested, 0.38% active | compound fluorescence 488/530 nm, flow cytometry; hits give high values | fluorescence (KMESF) at 10 µM; in the data active means fluorescence above about 47
GSH bead fluor: GSH bead compound fluorescence profile. GSH beads flow cytometry, compound fluorescence 488/530 nm; hits give high values. fluorescence (KMESF) at 10 µM. 190,000 tested, 0.25% active. AID 1776; in the data active means fluorescence above about 89;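 further: glutathione beads carrying GST-tagged Bcl family fusion proteins plus one bare bead set; values are compound well signal with DMSO vehicle wells as background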
* = called active by the depositor; ? = inconclusive; . = no result given; [ ] = another dose, or the depositor's remark.

SMILES	RGS4-Gao reg	RGS8-Gao reg	RGS16-Gao	RGS7-Gao reg	Avidin bead fluor	GSH bead fluor
O=C1NC(=O)C(CC(=O)N(c2ccccc2)C2(C(=O)NC3CCCC3)CCCCC2)N1 (stereo unspecified)	102.3	101.5	102.5	111.2	52*	29
O=C(c1ccc(F)cc1)C(CCCCCC(CN1CCOCC1)C(=O)c1ccc(F)cc1)CN1CCOCC1 (stereo unspecified)	107.5	100.0	89.3	139.7	185*	21
Cc1cccc(C)c1NC(=O)CSc1nc(-c2ccco2)cc(C(F)(F)F)n1	96.3	95.2	101.7	118.0	67*	12
O=[N+]([O-])c1cc(C(F)(F)F)c(Cl)cc1N1CCN(CCO)CC1	102.6	101.9	99.3	99.6	22	15
CN1CCN(c2ccc(Cl)cc2NC(=O)C2COc3ccccc3O2)CC1 (stereo unspecified)	96.2	102.1	110.6	97.1	7	264*
COc1ccc([N+](=O)[O-])cc1NC(=O)C(C)OC(=O)c1ccccc1C(=O)c1ccc(Cl)cc1 (stereo unspecified)	102.7	102.9	106.8	103.2	15	8
CCOCC(=O)Nc1c(C)n(C)n(-c2ccccc2)c1=O	105.5	102.1	106.8	106.3	14	31
O=C(Nc1ccc2c(c1)OCCO2)C1CCCN1S(=O)(=O)c1ccc(Cl)cc1 (stereo unspecified)	98.6	101.0	100.8	101.5	7	261*
COc1nc(Nc2ccc(C(C)=O)cc2)nc(OC)n1	187.9*[activator]	93.6	239.3	149.4	76*	33
CC(=O)c1cn(S(=O)(=O)c2ccccc2)c2ccccc12	98.6	101.5	106.5	102.0	3	11
COC(=O)c1ccc(OC(=O)c2ccccn2)cc1	100.3	99.0	100.9	102.3	7	269*
O=C(Nc1ccc(Oc2ccc(C(F)(F)F)cn2)c(Cl)c1)C1CC1	100.4	98.1	107.7	98.9	15	10
Cc1ccnc(NS(=O)(=O)c2ccc(N3C(=O)Nc4ccccc4N3O)cc2)c1	104.7	102.1	104.3	100.9	9	12
C=CCN=C1S/C(=C\c2ccc(Cl)cc2)C(=O)N1CC=C	122.3	98.5	113.7	?	49*	.
Cc1cc(C(=O)COC(=O)c2cccnc2Cl)c(C)n1-c1c(C)n(C)n(-c2ccccc2)c1=O	108.3	109.0	116.9	105.7	26	11
c1ccc2sc(Cc3nnc4n3CCCCC4)nc2c1	105.9	102.2	106.5	122.3	88*	25
Fc1ccc2c(Cl)c(-c3nnc(-c4cccs4)o3)sc2c1	98.9	100.5	101.3	100.9	7	255*
N#C/C(=C/Nc1ccccc1)c1ccsc1	103.0	104.3	105.2	110.2	51*	15
COc1cc2c3nnc(-c4ccc(F)cc4)c-3cn(Cc3cccc(F)c3)c2cc1OC	89.1	103.1	105.9	90.7	19	90*
NCC12CC3CC(CC(O)(C3)C1)C2	103.0	102.8	102.3	101.4	7	262*
CCCC(=O)Nc1ccc(-c2nc3cc(C)ccc3o2)cc1	102.5	101.4	100.0	100.7	10	30
CCCCC(=O)Nc1cccc(C(C)O)c1 (stereo unspecified)	103.5	103.2	101.6	102.5	22	9
O=C(NCCCn1ccnc1)c1cc(S(=O)(=O)N2CCOCC2)c(Cl)cc1Cl	100.4	97.1	102.4	102.0	8	249*
N#Cc1cc(NC(=O)c2ccc(F)cc2)c(=O)n2c1[nH]c1ccccc12	98.0	100.0	104.8	99.0	10	19
Cc1sc2cc3c(c(C(=O)c4ccccc4)[n+]2c1C)-c1cccc2cccc-3c12	107.8	99.5	100.0	109.8	5	8
SMILES	RGS4-Gao reg	RGS8-Gao reg	RGS16-Gao	RGS7-Gao reg	Avidin bead fluor	GSH bead fluor
Cc1cccc(C(=O)NCC(=O)OCC(=O)N2CCc3ccccc32)c1	100.9	100.3	101.2	?	13	10
COc1cccc2sc(/N=C/N(C)C)nc12	100.6	102.4	98.6	?	7	.
CCc1c(C)sc(NC(=O)C2CCCO2)c1C#N (stereo unspecified)	66.2	69.0	31.6	76.2	3	139*
CC(CCc1ccccc1)NC(=O)N1CCOCC1 (stereo unspecified)	99.1	100.8	101.6	103.8	16	10
O=C(COC(=O)c1ccccc1Oc1ccccc1)NC1CCS(=O)(=O)C1 (stereo unspecified)	102.5	101.2	101.2	109.6	48*	13
O=C(NC1CCCC1)C1C2C=CC(C2)C1C(=O)N1CCOCC1 (stereo unspecified)	103.5	99.7	98.0	97.5	6	272*
Cc1nnsc1C(=O)NNC(=O)c1cccc2ccccc12	106.7	103.3	104.6	?	8	.
C=CCn1c(=NC(=O)c2ccccc2[N+](=O)[O-])sc2cc(S(C)(=O)=O)ccc21	99.8	101.5	101.5	99.7	10	12
COc1cc(N2CCCC2)c(OC)cc1/C=C(/C#N)c1ccc(Br)cc1	129.5	94.8	170.3	129.0	59*	74
Cc1ccc2c(c1)Sc1c(ccc3ccccc13)N2	97.5	99.8	102.4	?	4	.
Clc1cccc(CN2CCCCCCC2)c1Cl	101.9	99.2	105.1	99.0	12	12
COc1cc(/C=N/N(C)c2ccccc2)cc(Cl)c1O	98.7	98.7	100.0	95.7	10	11
COCCCn1c(=N)c(C(=O)NCC2CCCO2)cc2c(=O)n3ccccc3nc21 (stereo unspecified)	97.2	98.9	99.0	98.2	18	15
C=CCNC(=O)CCCc1ccccc1	101.1	101.2	100.4	113.7	52*	22
COc1ccc(OC)c(NC(=O)CC(NCCC2=CCCCC2)C(=O)O)c1 (stereo unspecified)	102.8	102.0	102.5	99.5	29	19
Oc1ccc(C=Nc2cccc3ncccc23)c(O)c1	98.6	101.6	101.2	97.5	15	23
CCc1cccc2c(-c3csc(=NC)n3C)c[nH]c12	104.0	106.9	122.5	105.7	20	12
Cc1cc(N2CCC(C)CC2)nc(-c2ccccc2O)n1	101.7	99.1	98.6	?	7	.
Cc1ccc(C(=O)NC(=S)NNC(=O)CCN2CCOCC2)cc1	104.1	105.5	110.4	102.0	24	12
CCCCOc1ccc(C2CC(=O)NC2=O)cc1 (stereo unspecified)	107.0	101.1	103.7	130.6	79*	23
NC(=O)c1c(NC(=O)COC(=O)c2ccc(S(=O)(=O)Nc3ccccc3)cc2)sc2c1CCCC2	89.8	95.4	93.2	93.4	10	17
O=C1CCCc2ccccc2N1Cc1ccc(Cl)cc1Cl	99.2	99.8	95.4	113.1	68*	20
CCSC1=N/C(=C\c2ccc3c(c2)OCO3)C(=O)S1	96.2	94.9	95.4	93.0	21	12
CCC(CC)NC(=O)c1ccc2nc[nH]c2c1	102.7	101.6	102.3	96.2	9	262*
